Results published in PubChem BioAssay.

Assays:
[1] = test system: Human papillomavirus type 1a protein E7 (residues 44-93); assay: small molecules binding HPV E7 44-93 – biochemical, small-molecule microarray, residues 44-93, 635 nm fluorescence, primary screen (AID 1108); conditions: fluorescence 635 nm, higher = more signal;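 also: E7 fragment applied at 1 µg/mL in TBST for 1 h at 4 C; score combines spot fluorescence with its signal to noise ratio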
[2] = hepatitis C replication reporter changes, two-sided – Huh7 cells, luciferase reporter, HCV replication inhibitor project, primary screen (AID 1109); conditions: Huh7 HCV replicon luciferase reporter, 48 h; higher = more signal;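 also: huh7 hepatoma cells harbouring a luciferase neomycin HCV replicon reporter; luciferase luminescence as measure of HCV replicon replication; test concentration not given here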
[3] = molecular target: Left-right determination factor 2 (Homo sapiens) (UniProt O00292); assay: small molecules binding LEFTY2 protein – biochemical, small-molecule microarray, 635 nm fluorescence scan, primary screen (AID 1110); conditions: higher = more signal
Sequence of Left-right determination factor 2 (Homo sapiens) (O00292 whole entry, looked up): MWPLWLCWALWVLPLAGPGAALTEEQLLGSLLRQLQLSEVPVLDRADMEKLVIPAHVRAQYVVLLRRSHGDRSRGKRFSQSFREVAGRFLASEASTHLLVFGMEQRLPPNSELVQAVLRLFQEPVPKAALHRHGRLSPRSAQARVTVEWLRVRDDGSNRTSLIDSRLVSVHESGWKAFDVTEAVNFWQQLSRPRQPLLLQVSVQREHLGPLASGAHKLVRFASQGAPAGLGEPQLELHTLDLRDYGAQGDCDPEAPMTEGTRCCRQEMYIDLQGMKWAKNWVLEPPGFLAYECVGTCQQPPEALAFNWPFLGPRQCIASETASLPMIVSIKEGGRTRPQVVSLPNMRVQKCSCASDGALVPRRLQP

[4] = molecular target: Calmodulin-1 (Homo sapiens) (UniProt P0DP23); assay: small molecules binding calmodulin-1 with EGTA – biochemical, small-molecule microarray, Cy5-labelled CALM1, profiling panel (AID 1111); conditions: Cy5-CALM1 binding fluorescence, higher = more signal;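 also: labelled calmodulin applied in Tris saline Tween buffer holding calcium plus EGTA and DTT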
[5] = molecular target: Calmodulin-1 (Homo sapiens) (UniProt P0DP23); assay: small molecules binding Ca-loaded calmodulin-1 – biochemical, small-molecule microarray, Cy5-labelled CALM1, plus calcium, artefact control for SMM control-protein annotation, profiling panel (AID 1112); conditions: Cy5-CALM1 binding fluorescence, higher = more signal;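 also: score merges spot fluorescence with signal to noise from triplicate slides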
[6] = probe aWnt5a binding to arrayed compounds – biochemical, biotinylated probe, 635/667 nm fluorescence, primary screen (AID 1113); conditions: small-molecule microarray, higher = more signal;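 also: score merges 667 nm fluorescence intensity with signal-to-noise per printed feature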
[7] = probe aShh binding to arrayed compounds – biochemical, biotinylated probe, 635/667 nm fluorescence, primary screen (AID 1114); conditions: small-molecule microarray, higher = more signal;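 also: probe is biotin-labelled aShh protein from a stem cell growth factor screen; measures binding of labelled protein to compounds printed on the slide; score merges feature fluorescence at 667 nm with signal-to-noise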
[8] = probe aNog binding to arrayed compounds – biochemical, biotinylated probe, 635/667 nm fluorescence, primary screen (AID 1115); conditions: small-molecule microarray, higher = more signal;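 also: probe is biotinylated aNog protein used at 0.15 µg/mL for 1 h at 4 C; z-score combines 667 nm fluorescence of each spot with its signal to noise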
[9] = molecular target: Torsin-1A-interacting protein 1 (Homo sapiens) (UniProt Q5JTV8); assay: compound microarray binding of lysate hLAP1 – cell lysate, small-molecule microarray, COS7 lysate, 635/667 nm fluorescence, primary screen (AID 1116); conditions: 635 nm fluorescence, higher = more signal
Sequence of Torsin-1A-interacting protein 1 (Homo sapiens) (Q5JTV8 whole entry, looked up): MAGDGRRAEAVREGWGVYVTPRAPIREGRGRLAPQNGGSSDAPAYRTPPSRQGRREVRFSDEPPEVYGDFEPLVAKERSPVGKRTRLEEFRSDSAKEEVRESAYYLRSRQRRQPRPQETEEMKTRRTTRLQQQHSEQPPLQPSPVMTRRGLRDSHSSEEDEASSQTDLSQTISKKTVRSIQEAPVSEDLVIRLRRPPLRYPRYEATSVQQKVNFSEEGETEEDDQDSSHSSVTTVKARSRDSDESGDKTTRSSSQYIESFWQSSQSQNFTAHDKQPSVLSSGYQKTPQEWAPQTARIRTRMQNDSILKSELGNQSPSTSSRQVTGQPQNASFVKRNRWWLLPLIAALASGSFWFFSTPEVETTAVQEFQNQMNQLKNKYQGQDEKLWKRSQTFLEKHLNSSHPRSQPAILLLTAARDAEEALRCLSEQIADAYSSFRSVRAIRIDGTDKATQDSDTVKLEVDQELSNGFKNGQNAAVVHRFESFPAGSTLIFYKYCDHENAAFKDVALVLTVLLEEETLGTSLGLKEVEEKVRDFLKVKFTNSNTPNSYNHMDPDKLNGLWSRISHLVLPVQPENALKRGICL

[10] = molecular target: Alpha-bungarotoxin (Bungarus multicinctus) (UniProt P60615); assay: compounds binding labelled alpha-BTX control protein – biochemical, small-molecule microarray, Alexa647 label, 635/667 nm fluorescence, artefact control for SMM control protein annotation, profiling panel (AID 1117); conditions: alpha-BTX-A647 binding fluorescence, higher = more signal
Sequence of Alpha-bungarotoxin (Bungarus multicinctus) (P60615 whole entry, looked up): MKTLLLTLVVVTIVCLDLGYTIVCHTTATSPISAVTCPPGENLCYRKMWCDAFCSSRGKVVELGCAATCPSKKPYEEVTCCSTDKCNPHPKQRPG

SMILES	composite z-score [1]	z-score [2]	composite z-score [3]	composite z-score [4]	composite z-score [5]	composite z-score [6]	composite z-score [7]	composite z-score [8]	composite z-score [9]	composite z-score [10]
O=C(C1N=C(c2ccc(OCCCO)cc2)N(c2ccccc2)O1)N1CCOCC1 (stereo not given)	1.37	-2.11	0.677	1.29	0.335	-0.0445	0.465	-0.492	0.832	1.12
[N-]=[N+]=NCc1ccccc1C[C@]1(C(=O)NCC(O)CO)N=C(c2ccc(OCCCO)cc2)O[C@H]1c1ccccc1 (stereo not given in full)	0.722	-1.82	-1.84	1.51	1.24	-0.0405	-0.0211	1.06	0.846	0.19
[N-]=[N+]=NCc1ccccc1C[C@@]1(C(=O)NCC(O)CO)N=C(c2ccc(OCCCO)cc2)O[C@@H]1c1ccccc1N=[N+]=[N-] (stereo not given in full)	1.39	-2.72	-0.124	2.21	1.02	0.149	0.156	2.11	2.18	0.842
O=C1NC(=O)C2C1C=CC(C(O)c1cccc3ccccc13)N2Nc1ccccn1 (stereo not given)	0.355	0.496	0.326	-0.168	-0.477	-0.034	0.401	0.116	0.594	0.307
CC(=O)N1Cc2ccccc2C[C@@]2(COC(c3ccc(OCCCO)cc3)=N2)C1=O	0.612	-1.62	0.827	1.79	0.845	0.0587	0.412	0.114	1.7	1.88
C=CCOC(=O)[C@@H]1[C@H]2C(=O)O[C@H](c3ccccc3)[C@H](c3ccccc3)N2[C@H](c2ccc(OCCOC(=O)[C@@H]3C[C@@H]4C(=O)N5CCC[C@H]5C(=O)N4[C@@H]3c3ccc(O)cc3)cc2)[C@@]12C(=O)Nc1ccc(I)cc12	1.33	-0.64	0.761	2.06	0.481	-0.145	-0.0793	-0.331	1.4	0.327
O=C1C[C@]2(c3ccc([N+](=O)[O-])cc3)C(=O)N(CCN3CCOCC3)c3cc(CO)ccc3[C@H]2N1C1CCCCC1	-1.26	-0.809	-0.91	-0.146	0.0884	-0.363	-0.211	-0.405	-0.308	-0.251
O=C1NCC(=O)N2[C@@H]1C[C@@H](C(=O)O)[C@H]2c1cccc(OCCO)c1	1.57	0.19	1.68	2.17	1.1	1.38	3.13	3.62	4.92	2.04
O=C1c2ccccc2[C@@]2(Cc3ccccc3N(CCN3CCOCC3)C2=O)[C@H](c2ccc(CO)cc2)N1Cc1ccccc1	-0.22	-0.446	-0.976	-0.211	-0.11	-0.128	-0.0709	-0.5	1.01	0.175
CC(C)c1ccc(NN2C(C(O)c3cc(C(F)(F)F)cc(C(F)(F)F)c3)C=CC3C(=O)N(c4ccccc4)C(=O)C32)cc1 (stereo not given)	1.35	-0.748	-0.931	1.55	0.647	-0.0704	0.37	0.897	0.831	0.817
C#CCNC(=O)[C@H](Cc1ccccc1)NC(=O)CCC(=O)O	-0.665	-0.25	-0.0677	-1.48	-0.834	-0.12	-0.214	-0.501	0.409	-0.368
CC(C)C[C@@H]1NC(=O)[C@H]2C[C@@H](C(=O)NCCCCCCN)[C@@H](c3ccc(O)cc3)N2C1=O	0.302	0.742	0.057	0.143	0.307	0.055	-0.214	0.103	1.13	0.585
CN1C(=O)C2C=CC(C(O)c3ccccc3)N(Nc3ccccc3)C2C1=O (stereo not given)	-0.265	0.773	-1.52	0.253	-0.143	-0.0758	-0.0813	-0.448	-0.454	0.201
C=CCN(Cc1ccccc1)C(=O)C(c1cccs1)N(CCOCCO)C(=O)/C=C\C(=O)O (stereo not given)	-0.762	0.448	-2.24	-0.512	0.446	-0.256	-0.0035	-0.0712	-1.45	-1.82
C=CCN1C(=O)[C@]2(O[C@H](CCO)[C@@H]([Si](C)(C)c3ccc(OC)cc3)[C@@H]2C)c2cc(N3C(=O)c4cccc5cccc3c45)ccc21	1.17	-5.11	0.164	0.719	0.124	-0.159	0.0639	-0.338	0.374	0.3
C=C(CCCC)/C(=C/C[C@@H](OC(C)=O)c1ccccc1OCCO)c1cnc2ccccc2c1	0.75	-2.25	0.157	-0.0416	-0.418	-0.124	-0.0977	0.369	0.44	0.157
CCOC(=O)C[C@H]1[C@H](OC(=O)Cc2ccc3c(c2)OCO3)[C@@H](NC(=O)c2ccc3ccccc3c2)c2cc(OCCCO)ccc2N1C(=O)c1ccccc1	0.967	-1.57	0.348	0.119	-0.447	-0.147	-0.2	-0.417	0.656	0.943
COC(=O)c1c(CC[C@@H](CO)NC(=O)N[C@@H](C)Cn2cc(C3(O)CCCCC3)nn2)oc(C(C)=O)c1C(=O)OC	0.921	-0.418	0.703	0.685	-1.53	-0.0556	0.0328	-0.0211	0.666	0.431

SMILES	composite z-score [1]	z-score [2]	composite z-score [3]	composite z-score [4]	composite z-score [5]	composite z-score [6]	composite z-score [7]	composite z-score [8]	composite z-score [9]	composite z-score [10]
COc1ccc(CCNC(=O)[C@@]2(C)c3ccccc3C(=O)N(Cc3cc(F)cc(C(F)(F)F)c3)[C@H]2c2ccc(CO)cc2)cc1	0.0404	-0.928	-0.454	0.123	-0.183	-0.0944	-0.0849	0.549	-0.152	-0.838
COC(=O)[C@@]1(Cc2ccc(OC)cc2)[C@H]2c3cc(C(=O)N4CCCC4)n(Cc4ccc(OC)c(OC)c4)c3C[C@H]2CN1C(=O)c1ccccc1	1.39	-1.72	0.381	2.16	0.811	-0.158	-0.008	0.162	0.371	0.381
CC1CC/C=C\[C@H]2OC34C=CCN(c5ccc(Cl)cc5)C(=O)[C@H]3N(CCO)C(=O)[C@]4(C)C2C(=O)O1 (stereo not given in full)	-1.01	-1.35	-1.1	-0.795	-0.633	-0.124	-0.367	-0.342	-0.485	-0.445
C=CCOC(=O)[C@@H]1[C@H]2C(=O)O[C@H](c3ccccc3)[C@H](c3ccccc3)N2[C@H](c2ccc(OCCOC(=O)[C@@H]3C[C@@H]4C(=O)N[C@@H](Cc5ccccc5)C(=O)N4[C@@H]3c3ccc(O)cc3)cc2)[C@@]12C(=O)Nc1ccc(I)cc12	1.38	-0.726	0.56	0.75	0.299	-0.0981	0.178	-0.0784	-0.289	1.02
COC(=O)[C@@]1(Cc2ccccc2)[C@H]2c3cc(C(=O)N(C)C)n(CCSCCO)c3C[C@H]2CN1C(=O)c1ccccc1	0.933	-1.34	-0.654	1.26	0.786	0.117	0.383	1.66	0.0664	0.317
COCCn1c(C(=O)N2CCCC2)cc2c1C[C@H]1CN(C(=O)c3ccccc3)[C@@](Cc3ccc(F)cc3)(C(=O)OC)[C@@H]21	1.43	-1.42	-0.0638	2.41	0.954	0.402	0.636	-0.489	2.88	0.476
C=C(COC)/C(=C/C[C@H](OC(=O)c1ccncc1)c1ccc(OCCO)cc1)c1cnc2ccccc2c1	1.46	-1.63	1.07	0.447	-0.669	0.0328	0.171	-0.456	0.78	2.8
C=CC[C@@]1(C(=O)NCc2ccccc2)N=C(c2ccc(OCCCO)cc2)O[C@@H]1c1ccccc1N=[N+]=[N-]	1.25	-0.874	-0.258	1.17	0.399	0.0839	0.171	1.74	1.44	1.82
C[C@@]1([C@@H](NC(=O)c2ccccc2)c2ccc(-c3ccccc3)cc2)C[C@H]1C1CCCCC1	-0.752	0.602	-0.535	1.32	1.19	-0.006	-0.353	0.18	0.294	-0.272
C=CCNC(=O)[C@@H]1[C@H]2C(=O)O[C@H](c3ccccc3)[C@H](c3ccccc3)N2[C@H](c2ccccc2OCCO)[C@@]12C(=O)N(C(=O)OCCOC)c1ccc(C#CCNC(N)=O)cc12	1.36	-1.19	0.213	1.58	0.27	-0.0196	-0.739	0.658	0.96	1.76
CC(C)C(=C=CC[C@@H](O)c1ccccc1OCCO)CCO	-0.79	-1.49	0.156	0.084	-0.21	-0.0836	-0.0471	-0.371	-0.549	0.606
CN1C(=O)C2C=CC(C(O)c3ccc(-c4ccccc4)s3)N(N(c3ccccc3)c3ccccc3)C2C1=O (stereo not given)	0.761	0.339	-0.18	0.906	0.405	0.0324	-0.0813	1.44	0.397	1.37
C[N+](C)(C)CCCC[C@@H]1NC(=O)[C@@H]2C[C@H](C(=O)NCCCCCN)[C@H](c3cccc(OCCO)c3)N2C1=O	1.32	-0.0028	-0.202	1.7	1.12	-0.289	-0.256	0.422	0.987	0.932
O=C1O[C@H](c2ccccc2)[C@H](c2ccccc2)N2[C@H]1[C@@H](C(=O)Nc1nc3ccccc3s1)[C@]1(C(=O)Nc3ccc(C#CC4(O)CCCCCC4)cc31)[C@H]2c1ccc(OCCO)cc1	0.877	-2.09	0.426	1.91	0.0521	-0.0381	-0.0446	0.287	1.55	1.77
COc1ccc(C(O)C2C=CC3C(=O)N(C)C(=O)C3N2N2CCCCC2)c2ccccc12 (stereo not given)	1.43	-0.534	-0.129	1.26	0.639	0.131	0.476	-0.0646	0.826	1.34
CCCCC(=C=CC[C@@H](O)c1ccccc1OCCO)CCO	-0.0803	-0.23	-0.855	0.184	0.23	-0.147	-0.366	-0.034	0.212	-0.0423
COCCOC(=O)N1C(=O)[C@@]2(c3cc(C#CC4=CCCCC4)ccc31)[C@H](C(=O)Nc1nc3ccccc3s1)[C@H]1C(=O)O[C@H](c3ccccc3)[C@H](c3ccccc3)N1[C@@H]2c1ccc(OCCO)cc1	1.05	-1.09	0.269	0.792	-0.171	-0.0685	-0.196	-0.337	0.47	0.387
